PubChem BioAssay
Calls of active or inactive are those of the source.

Tests used:
[1] = tested on: PRMT1 (protein arginine N-methyltransferase 1); assay: PRMT1 binders on small-molecule microarrays, primary screen, biochemical, small-molecule microarray, 635 nm fluorescence (AID 1088); conditions: small-molecule microarray binding, higher = more signal;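 also: binding of Prmt1 protein to compounds spotted on small-molecule microarray slides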
[2] = yeast growth modulation, basal conditions, primary screen, YJM789 clinical isolate, OD600, 24 h (AID 1089);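 also: growth of clinical yeast isolate S. cerevisiae YJM 789 seeded 1000 cells per well; test concentration not given here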; conditions: S. cerevisiae YJM789 growth, higher = more signal, called active from +8 up or from −8 down
[3] = fission yeast growth modulation, primary screen, strain 972, OD600, 24 h, no modulator (AID 1090);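 also: basal condition with compound alone and no growth modifier present; test concentration not given here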; conditions: S. pombe 972 growth, higher = more signal, called active from +8 up or from −8 down
[4] = S. cerevisiae growth modulation with rapamycin, primary screen, strain BY4716, OD600, 96 h (AID 1091); conditions: higher = more signal, called active from +8 up or from −8 down; also: test concentration not given here
[5] = molecular target: Torsin-1A-interacting protein 2 (Homo sapiens) (UniProt Q8NFQ8); assay: LULL1 binders on small-molecule microarray, primary screen, cell lysate, human LULL1 lysate, 635/667 nm fluorescence (AID 1092); conditions: hLULL1 lysate binding, 635 nm fluorescence, higher = more signal;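 also: probe is lysate of COS7 cells overexpressing human LULL1; score merges per-feature 667 nm fluorescence with signal-to-noise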
Chain of Torsin-1A-interacting protein 2 (Homo sapiens) (Q8NFQ8 whole entry, looked up): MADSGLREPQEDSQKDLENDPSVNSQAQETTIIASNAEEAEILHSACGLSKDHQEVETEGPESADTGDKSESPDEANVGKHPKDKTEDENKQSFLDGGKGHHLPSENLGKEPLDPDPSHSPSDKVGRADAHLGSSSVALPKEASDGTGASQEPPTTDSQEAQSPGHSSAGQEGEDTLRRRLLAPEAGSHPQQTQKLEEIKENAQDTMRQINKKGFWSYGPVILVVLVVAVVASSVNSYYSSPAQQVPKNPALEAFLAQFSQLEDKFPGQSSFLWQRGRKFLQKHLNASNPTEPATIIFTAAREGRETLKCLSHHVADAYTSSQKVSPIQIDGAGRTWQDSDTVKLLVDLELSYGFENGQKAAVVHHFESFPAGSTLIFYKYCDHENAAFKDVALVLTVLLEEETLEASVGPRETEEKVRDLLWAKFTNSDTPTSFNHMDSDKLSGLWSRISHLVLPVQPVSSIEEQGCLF

[6] = E. coli growth modulation, two-sided OD650, primary screen, E. coli filamentation project, strain DRC41, 24 h (AID 1093); conditions: OD650, 24 h, higher = more signal, called active from +8 up or from −8 down;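 also: MC1000 strain lacking acrAB efflux and sulA so SOS filamentation is blocked; test concentration not given here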
[7] = small-molecule microarray binders of probe aLefty2, primary screen, biochemical, biotinylated probe, 635/667 nm fluorescence (AID 1094); conditions: higher = more signal;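 also: score merges spot fluorescence near 667 nm with spot signal-to-noise ratio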
[8] = tested on: Noggin (protein binding on small-molecule microarray); assay: Noggin binders on small-molecule microarray, primary screen, biochemical, 635/667 nm fluorescence (AID 1095); conditions: 635 nm fluorescence, higher = more signal;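 also: score merges 667 nm feature fluorescence with signal to noise over triplicate slides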
[9] = molecular target: Neurogenic locus notch homolog protein 3 (Homo sapiens) (UniProt Q9UM47); assay: NOTCH3 binders on small-molecule microarray, primary screen, biochemical, 635/667 nm fluorescence (AID 1096); conditions: NOTCH3 binding, 635 nm fluorescence, higher = more signal
Chain of Neurogenic locus notch homolog protein 3 (Homo sapiens) (Q9UM47 whole entry, looked up): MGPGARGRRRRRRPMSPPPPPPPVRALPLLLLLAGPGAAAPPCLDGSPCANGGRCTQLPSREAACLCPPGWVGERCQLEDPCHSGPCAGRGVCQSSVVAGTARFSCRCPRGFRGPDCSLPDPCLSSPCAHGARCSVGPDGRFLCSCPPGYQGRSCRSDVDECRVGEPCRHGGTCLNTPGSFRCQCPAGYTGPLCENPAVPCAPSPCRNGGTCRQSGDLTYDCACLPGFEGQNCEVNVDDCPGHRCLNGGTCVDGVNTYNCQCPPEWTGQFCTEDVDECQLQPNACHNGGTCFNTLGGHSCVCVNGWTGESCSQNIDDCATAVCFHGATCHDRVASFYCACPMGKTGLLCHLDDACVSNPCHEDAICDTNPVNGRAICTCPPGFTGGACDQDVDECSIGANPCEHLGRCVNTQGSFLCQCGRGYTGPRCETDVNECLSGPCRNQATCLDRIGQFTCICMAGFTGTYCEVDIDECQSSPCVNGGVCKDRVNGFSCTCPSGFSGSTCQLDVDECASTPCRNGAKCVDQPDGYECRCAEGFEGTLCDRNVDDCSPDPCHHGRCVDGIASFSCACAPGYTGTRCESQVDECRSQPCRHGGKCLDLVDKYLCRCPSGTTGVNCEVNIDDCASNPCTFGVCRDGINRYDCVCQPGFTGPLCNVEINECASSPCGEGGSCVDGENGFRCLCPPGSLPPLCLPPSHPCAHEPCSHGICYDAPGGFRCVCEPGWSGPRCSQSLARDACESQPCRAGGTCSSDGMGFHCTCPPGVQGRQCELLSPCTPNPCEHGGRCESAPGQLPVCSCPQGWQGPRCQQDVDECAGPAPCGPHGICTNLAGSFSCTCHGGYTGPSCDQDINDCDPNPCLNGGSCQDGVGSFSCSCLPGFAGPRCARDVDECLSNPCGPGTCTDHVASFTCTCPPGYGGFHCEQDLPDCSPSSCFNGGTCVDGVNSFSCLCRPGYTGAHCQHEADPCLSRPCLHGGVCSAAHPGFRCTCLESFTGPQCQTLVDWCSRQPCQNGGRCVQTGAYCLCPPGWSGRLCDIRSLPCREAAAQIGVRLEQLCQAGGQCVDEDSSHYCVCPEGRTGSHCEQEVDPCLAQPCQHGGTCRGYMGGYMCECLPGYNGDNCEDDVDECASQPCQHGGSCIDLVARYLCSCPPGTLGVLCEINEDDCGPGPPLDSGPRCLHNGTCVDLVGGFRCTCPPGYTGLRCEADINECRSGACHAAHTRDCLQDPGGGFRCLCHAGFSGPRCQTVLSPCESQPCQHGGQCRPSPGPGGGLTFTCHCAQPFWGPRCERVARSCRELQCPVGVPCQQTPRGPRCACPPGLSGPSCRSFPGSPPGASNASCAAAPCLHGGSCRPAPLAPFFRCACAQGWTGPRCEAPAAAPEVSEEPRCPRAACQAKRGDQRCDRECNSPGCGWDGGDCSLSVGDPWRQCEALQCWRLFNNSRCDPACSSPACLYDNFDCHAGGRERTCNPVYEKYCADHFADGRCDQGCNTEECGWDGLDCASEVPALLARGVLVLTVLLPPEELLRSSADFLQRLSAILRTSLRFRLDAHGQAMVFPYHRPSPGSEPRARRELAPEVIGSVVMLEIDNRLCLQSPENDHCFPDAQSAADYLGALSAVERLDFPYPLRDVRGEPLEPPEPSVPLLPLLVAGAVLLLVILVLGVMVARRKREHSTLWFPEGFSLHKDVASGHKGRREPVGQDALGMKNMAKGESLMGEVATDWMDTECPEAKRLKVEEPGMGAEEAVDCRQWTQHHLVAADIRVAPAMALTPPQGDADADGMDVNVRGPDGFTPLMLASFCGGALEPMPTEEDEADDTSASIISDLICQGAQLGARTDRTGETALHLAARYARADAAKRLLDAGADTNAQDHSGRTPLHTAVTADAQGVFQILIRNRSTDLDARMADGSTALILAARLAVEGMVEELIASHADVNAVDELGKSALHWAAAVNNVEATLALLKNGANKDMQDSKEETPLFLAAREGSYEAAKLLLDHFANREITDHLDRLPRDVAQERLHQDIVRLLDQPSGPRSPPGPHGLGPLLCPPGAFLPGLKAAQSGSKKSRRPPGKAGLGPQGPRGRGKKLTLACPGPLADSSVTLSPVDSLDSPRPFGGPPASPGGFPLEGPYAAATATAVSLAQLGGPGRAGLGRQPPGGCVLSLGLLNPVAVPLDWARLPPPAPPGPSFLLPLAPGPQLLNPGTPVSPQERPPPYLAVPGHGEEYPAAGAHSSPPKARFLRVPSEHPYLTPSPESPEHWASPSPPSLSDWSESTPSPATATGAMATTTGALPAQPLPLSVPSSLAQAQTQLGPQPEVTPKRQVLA

[10] = small-molecule microarray binders of probe aEGFR, primary screen, biochemical, biotinylated probe, 635/667 nm fluorescence (AID 1097); conditions: higher = more signal;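 also: probe is a biotinylated anti-EGFR antibody binding compounds printed on slides; score combines fluorescence near 667 nm and signal to noise of each spot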

Row | Compound | composite z-score [1] | z-score [2] | z-score [3] | z-score [4] | composite z-score [5] | z-score [6] | composite z-score [7] | composite z-score [8] | composite z-score [9] | composite z-score [10]
1 | C=C(/C(=C/C[C@@H](OC(=O)c1ccncc1)c1ccc(OCCO)cc1)c1cnc2ccccc2c1)C(C)C | 1.55 | -24.8 (active) | -20.4 (active) | -4.32 (inactive) | 0.65 | 1.23 (inactive) | -0.0262 | 1.65 | 1.07 | -0.0949
2 | CC(C)CON=C1C[C@@H](O)[C@@H](O)[C@@H]2[C@@H]3C(=O)N([C@@H](C)c4ccccc4)C(=O)[C@@H]3CC[C@H]12 | 1.54 | 0.466 (inactive) | 0.443 (inactive) | -0.0803 (inactive) | 2.73 | 0.0955 (inactive) | -0.128 | 1.12 | 1.08 | -0.0146
3 | N#Cc1ccc(NN2C(C(O)c3cccc4ccccc34)C=CC3C(=O)N(c4ccccc4)C(=O)C32)cc1 (stereo not given) | 1.39 | 0.242 (inactive) | 2.28 (inactive) | 1.75 (inactive) | 3.41 | -0.339 (inactive) | 0.341 | 0.157 | -0.262 | 0.0785
4 | COc1ccc(-c2nc3c(c4c2C[C@H](C)OC4)CN(CCC(C)C)CC3)cc1 | 1.31 | 0.382 (inactive) | -0.692 (inactive) | 0.0635 (inactive) | 1.5 | 0.618 (inactive) | -0.142 | 0.501 | 0.982 | 0.167
5 | COc1ccc(COC(=O)NN=C2C[C@@H](O)[C@@H](O)[C@@H]3[C@@H]4C(=O)N(c5ccc(F)cc5F)C(=O)[C@@H]4CC[C@@H]23)cc1 | -1.42 | 0.935 (inactive) | -0.423 (inactive) | 0.0088 (inactive) | -0.524 | 0.488 (inactive) | 0.0215 | -0.0901 | 0.14 | -0.117
6 | C[C@H]1CC[C@@H](C(=O)O)N[C@@H]1c1ccc(C#CCN(C)C)cc1 | -0.521 | 1.07 (inactive) | -0.509 (inactive) | -0.434 (inactive) | -0.141 | 0.657 (inactive) | -0.128 | 0.102 | 0.498 | -0.0564
7 | O=C1O[C@@H](c2ccccc2)[C@@H](c2ccccc2)N2[C@@H](c3ccc(OCCO)cc3)[C@]3(C(=O)Nc4ccc(C#CCCO)cc43)[C@@H](C(=O)N3CCCCCCC3)[C@H]12 | 1.54 | 1.15 (inactive) | -0.507 (inactive) | 2.23 (inactive) | 3.83 | 0.694 (inactive) | 1.35 | 1.39 | 1.08 | 0.249
8 | C=CCOC(=O)[C@H]1[C@@H]2C(=O)O[C@@H](c3ccccc3)[C@@H](c3ccccc3)N2[C@@H](c2ccc(OCCOC(=O)[C@H]3C[C@H]4C(=O)N5CCC[C@H]5C(=O)N4[C@H]3c3cccc(OCCO)c3)cc2)[C@]12C(=O)Nc1ccc(I)cc12 | 1.53 | -0.104 (inactive) | -0.77 (inactive) | 0.289 (inactive) | 3.41 | -0.301 (inactive) | 1.35 | 1.49 | 1.12 | 0.938
9 | O=C1[C@H]2[C@H]3[C@H](O)[C@H](O)CC(=NO[C@@H]4O[C@H](CO)[C@@H](O)[C@H](O)[C@H]4O)[C@H]3CC[C@H]2C(=O)N1C1CCCCC1 | 1.55 | -0.546 (inactive) | 0.506 (inactive) | -0.0694 (inactive) | 1.58 | 0.15 (inactive) | -0.0652 | 1.36 | 0.308 | -0.12
10 | C=C(/C(=C/C[C@H](OC(C)=O)c1ccc(OCCO)cc1)c1cnc2ccccc2c1)C(C)C | 1.44 | -1.75 (inactive) | -2.26 (inactive) | -1.03 (inactive) | 1.67 | 1.19 (inactive) | -0.062 | 1.58 | 1.1 | -0.204
11 | C#CCCCON=C1C[C@@H](O)[C@@H](O)[C@@H]2[C@@H]3C(=O)N([C@@H](C)c4ccccc4)C(=O)[C@@H]3CC[C@H]12 | 0.37 | 0.45 (inactive) | 0.347 (inactive) | -0.418 (inactive) | 0.773 | 0.229 (inactive) | 0.0008 | 0.573 | 0.999 | 0.207
12 | C[C@@H](c1ccccc1)N1C(=O)[C@H]2[C@H]3[C@H](O)C=CC(=O)[C@@H]3CC[C@H]2C1=O | 0.595 | -0.432 (inactive) | -0.271 (inactive) | -0.402 (inactive) | -0.309 | 0.372 (inactive) | -0.252 | 0.421 | 0.698 | -0.0649
13 | C[C@H](c1ccccc1)N1C(=O)[C@H]2[C@@H]3C(=CC[C@H]2C1=O)C(=O)[C@H]1O[C@H]1[C@H]3O | -0.511 | 0.389 (inactive) | -1.84 (inactive) | 0.292 (inactive) | -0.597 | -0.295 (inactive) | -0.0305 | 0.447 | 0.172 | -0.138
14 | CC(C)CON=C1[C@H]2CCn3c(=O)n(-c4ccccc4)c(=O)n3[C@H]2[C@H](O)[C@@H]2O[C@H]12 | -0.317 | -0.476 (inactive) | 0.0606 (inactive) | -0.369 (inactive) | -0.381 | 0.343 (inactive) | -0.149 | 0.302 | 0.837 | -0.228
15 | COC(=O)c1c(CC[C@@H](CO)NC(=O)N[C@H](Cc2ccccc2)Cn2cc(-c3ccccc3N)nn2)oc(C(C)=O)c1C(=O)OC | 1.19 | -0.231 (inactive) | -1.15 (inactive) | 0.2 (inactive) | 1.05 | 0.382 (inactive) | 0.323 | 0.173 | 0.492 | 0.195
16 | COc1ccc(O[C@@H]2[C@H](O)CO[C@H]2C=CC#Cc2ccccc2)cc1 | 0.101 | 0.937 (inactive) | -0.777 (inactive) | 0.958 (inactive) | 0.0101 | 0.338 (inactive) | -0.197 | 0.347 | -0.413 | -0.228
17 | CCc1cc2c(nc1CC)CCN(CCC(C)=NO[C@@H](C)c1cc(-c3c(C)cc(C)cc3C)no1)C2 | 0.608 | -0.889 (inactive) | -6.86 (inactive) | -1.26 (inactive) | 0.468 | -0.0254 (inactive) | -0.0765 | 0.343 | -1.5 | -0.172
18 | COc1cccc([C@@H]2Oc3ccc(Br)cc3C(=O)[C@H]2O)c1 | -0.366 | -2.84 (inactive) | -10.6 (active) | -1.5 (inactive) | 1.49 | 0.9 (inactive) | -0.0615 | 1.13 | 0.834 | -0.0828
19 | COC(=O)[C@@H]1CC[C@H](C)[C@@H](c2ccc(C)cc2)N1C(=O)c1ccc(C=NOC(C)CN2CCCCc3nc(C)c(C)cc32)cc1 (stereo not given in full) | -0.066 | -0.632 (inactive) | -11.8 (active) | 0.325 (inactive) | -0.0101 | 0.829 (inactive) | -0.0332 | 0.149 | -0.145 | -0.0929
